In PubChem BioAssay (EPA / NIEHS) one finds outcome and AC50 data, which are given here for 7 molecules.

Read-out in test [1]: Vascular endothelial growth factor receptor 2 (Homo sapiens) (UniProt P35968)
The test is described as follows: BSK_4H_VEGFRII: BioMAP Diversity Plus: 4H Assay for Vascular endothelial growth factor receptor 2 (VEGFR2) Biomarker Activity (AID 2283031). Particulars: primary human endothelial cells (HUVEC); actives raise or lower the signal. An outline of the steps:
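In this multiplexed HUVEC system, biomarker ELISA was performed after 24 h chemical exposure. Parallel SRB staining (TCA fixation, 560 nm) tracked cytotoxicity; DMSO served as baseline.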

Read-out in test [2]: Human Leukocyte Antigen - DR isotype (HLADR), HLA-DRA (gene 3122)
The test is described as follows: BSK_BE3C_HLADR: BioMAP Diversity Plus: BE3C Assay for Human Leukocyte Antigen - DR isotype (HLADR) Biomarker Activity (AID 2283032). The conditions noted are these: primary human bronchial epithelial cells; actives raise or lower the signal. The gist of the method:
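ELISA read-out of HLA-DR on human lung bronchial epithelial primary cells, measured 24 h post-dosing. Both increases and decreases were scored relative to DMSO vehicle.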

Read-out in test [3]: Vascular cell adhesion molecule 1 (VCAM1), VCAM1 (gene 7412)
The test is described as follows: BSK_4H_VCAM1: BioMAP Diversity Plus: 4H Assay for Vascular cell adhesion molecule 1 (VCAM1) Biomarker Activity (AID 2283033).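 On outcome: cell-surface VCAM-1 protein measured by ELISA.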 The conditions noted are these: primary human endothelial cells (HUVEC); actives raise or lower the signal. The gist of the method:
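ELISA read-out of VCAM-1 on human umbilical vein endothelium 24 hours after chemical dosing; gain or loss of signal was fitted relative to DMSO, with sulforhodamine B staining of parallel cultures flagging overt cytotoxicity.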

Read-out in test [4]: Interferon-gamma inducible Protein 10 (IP10), CXCL10 (gene 3627)
Description: BSK_BE3C_IP10: BioMAP Diversity Plus: BE3C Assay for Interferon-gamma inducible Protein 10 (IP10) Biomarker Activity (AID 2283034). The conditions noted are these: primary human bronchial epithelial cells; actives raise or lower the signal. The gist of the method:
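Chemical is dosed onto human lung bronchial epithelial primary cells, cultures are incubated 24 h, and IP-10 is then quantified by ELISA. Gain or loss of signal is fitted in both directions relative to DMSO.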

Read-out in test [5]: Monokine induced gamma interferon (MIG), CXCL9 (gene 4283)
The test is described as follows: BSK_BE3C_MIG: BioMAP Diversity Plus: BE3C Assay for Monokine induced gamma interferon (MIG) Biomarker Activity (AID 2283035). Particulars: primary human bronchial epithelial cells; actives raise or lower the signal. An outline of the steps: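 Primary human bronchial epithelial cells treated for 24 h; MIG levels measured by ELISA, fitted bidirectionally versus DMSO. Parallel SRB total-protein staining assessed cytotoxicity.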

Read-out in test [6]: Plasminogen activator inhibitor-1 (PAI1), SERPINE1 (gene 5054)
The test is described as follows: BSK_BE3C_PAI1: BioMAP Diversity Plus: BE3C Assay for Plasminogen activator inhibitor-1 (PAI1) Biomarker Activity (AID 2283037). The conditions noted are these: primary human bronchial epithelial cells; actives raise or lower the signal. The gist of the method:
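Primary human lung bronchial epithelial cells; chemical dosing; 24 h; PAI-1 measured by ELISA; bidirectional fit referenced to DMSO as negative control.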

Read-out in test [7]: urokinase plasminogen activator (uPA), PLAU (gene 5328)
The test is described as follows: BSK_BE3C_uPA: BioMAP Diversity Plus: BE3C Assay for urokinase plasminogen activator (uPA) Biomarker Activity (AID 2283038).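 Further: uPA protein level quantified by ELISA in cell cultures; uPA read one day after compound addition.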 The conditions noted are these: primary human bronchial epithelial cells; actives raise or lower the signal. An outline of the steps:
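Using confluent primary human lung bronchial epithelial cultures, we dosed chemicals, waited 24 h, then ran a uPA ELISA, fitting bidirectionally against DMSO.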

Read-out in test [8]: Urokinase-type plasminogen activator receptor (uPAR), PLAUR (gene 5329)
The test is described as follows: BSK_BE3C_uPAR: BioMAP Diversity Plus: BE3C Assay for Urokinase-type plasminogen activator receptor (uPAR) Biomarker Activity (AID 2283039).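 Further: cells exposed to compound for one day before measurement.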 Particulars: primary human bronchial epithelial cells; actives raise or lower the signal. The gist of the method: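 Human bronchial epithelial primary cells; chemical exposure 24 h; uPAR by ELISA; bidirectional fit vs DMSO control.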

Read-out in test [9]: Interleukin-6 (IL6), IL6 (gene 3569)
The test is described as follows: BSK_CASM3C_IL6: BioMAP Diversity Plus: CASM3C Assay for Interleukin-6 (IL6) Biomarker Activity for (AID 2283040). Particulars: primary human coronary artery smooth muscle cells; actives raise or lower the signal.

Read-out in test [10]: Tissue plasminogen activator (tPA), PLAT (gene 5327)
Description: BSK_BE3C_tPA: BioMAP Diversity Plus: BE3C Assay for Tissue plasminogen activator (tPA) Biomarker Activity (AID 2283041).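 Further: tPA level quantified by ELISA one day after compound addition.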 The conditions noted are these: primary human bronchial epithelial cells; actives raise or lower the signal. An outline of the steps: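 Primary human lung bronchial epithelial cultures receive test chemical; after 24 h, tPA is quantified by ELISA, and gain or loss of signal is fitted bidirectionally relative to DMSO baseline.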

Read-out in test [11]: Interleukin-8 (IL8), CXCL8 (gene 3576)
The test is described as follows: BSK_CASM3C_IL8: BioMAP Diversity Plus: CASM3C Assay for Interleukin-8 (IL8) Biomarker Activity (AID 2283042).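 Further: IL-8 protein level quantified by ELISA.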 Particulars: primary human coronary artery smooth muscle cells; actives raise or lower the signal.

Read-out in test [12]: Human Leukocyte Antigen - DR isotype (HLADR), HLA-DRA (gene 3122)
The test is described as follows: BSK_CASM3C_HLADR: BioMAP Diversity Plus: CASM3C Assay for Human Leukocyte Antigen - DR isotype (HLADR) Biomarker Activity (AID 2283043).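 Further: cell-surface HLA-DR protein level quantified by ELISA.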 Particulars: primary human coronary artery smooth muscle cells; actives raise or lower the signal.

Read-out in test [13]: Macrophage colony-stimulating factor (MCSF), CSF1 (gene 1435)
Description: BSK_CASM3C_MCSF: BioMAP Diversity Plus: CASM3C Assay for Macrophage colony-stimulating factor (MCSF) Biomarker Activity (AID 2283044).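 Further: M-CSF protein amount quantified by ELISA after 24 h exposure.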 Particulars: primary human coronary artery smooth muscle cells; actives raise or lower the signal.

Read-out in test [14]: Low-density lipoprotein receptor (LDLR), LDLR (gene 3949)
The test is described as follows: BSK_CASM3C_LDLR: BioMAP Diversity Plus: CASM3C Assay for Low-density lipoprotein receptor (LDLR) Biomarker Activity (AID 2283045).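 Further: LDLR protein level on the cell surface quantified by ELISA.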 The conditions noted are these: primary human coronary artery smooth muscle cells; actives raise or lower the signal.

Read-out in test [15]: Monocyte Chemoattractant Protein-1 (MCP1), CCL2 (gene 6347)
Description: BSK_CASM3C_MCP1: BioMAP Diversity Plus: CASM3C Assay for Monocyte Chemoattractant Protein-1 (MCP1) Biomarker Activity (AID 2283046).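 Further: MCP-1 level quantified by ELISA 24 h after dosing.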 The conditions noted are these: primary human coronary artery smooth muscle cells; actives raise or lower the signal.

A short description of test [16]: BSK_CASM3C_Proliferation: Cell Proliferation Assessment in the BioMAP Diversity Plus: CASM3C Assay (AID 2283047).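 Further: sulforhodamine B total protein stain as relative cell number at 560 nm; sub-confluent cells exposed 48 h before staining; fitted both ways against DMSO so gain or loss of cell number.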 The conditions noted are these: primary human coronary artery smooth muscle cells.
Read-out in test [17]: Monokine induced gamma interferon (MIG), CXCL9 (gene 4283)
The test is described as follows: BSK_CASM3C_MIG: BioMAP Diversity Plus: CASM3C Assay for Monokine induced gamma interferon (MIG) Biomarker Activity (AID 2283048). The conditions noted are these: primary human coronary artery smooth muscle cells; actives raise or lower the signal.

Read-out in test [18]: serum amyloid A (SAA), SAA1 (gene 6288)
Description: BSK_CASM3C_SAA: BioMAP Diversity Plus: CASM3C Assay for serum amyloid A (SAA) Biomarker Activity (AID 2283049).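 Further: SAA protein level quantified by ELISA.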 Particulars: primary human coronary artery smooth muscle cells; actives raise or lower the signal.

A short description of test [19]: BSK_CASM3C_SRB: Viability Assessment in the BioMAP Diversity Plus: CASM3C Assay (AID 2283050).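 Further: total protein by SRB staining as cytotoxicity measure in parallel cultures.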 The conditions noted are these: primary human coronary artery smooth muscle cells.
Read-out in test [20]: Transforming growth factor beta 1 (TGFb1), TGFB1 (gene 7040)
Description: BSK_BE3C_TGFb1: BioMAP Diversity Plus: BE3C Assay for Transforming growth factor beta 1 (TGFb1) Biomarker Activity (AID 2283036;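 further: TGF-b1 protein level measured by ELISA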). Particulars: primary human bronchial epithelial cells; actives raise or lower the signal. The gist of the method:
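Primary human lung bronchial epithelial cells; compound exposure 24 h; TGF-b1 by ELISA; bidirectional fit, DMSO baseline. Parallel SRB total-protein staining for cytotoxicity.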

Where “and” joins values, the source holds several entries; their conditions need not be identical. Equal entries are not always repeated. The source holds several records for some structures; these can differ, active in one and inactive in another. Calls of active or inactive are those of the source. How the source made its calls: active means hit-call score of the fitted dose curve at least 0.9, where 1 is the maximum; inactive means score below 0.9.

The AC50 is the midpoint of the concentration-response curve, whichever way the signal moves.

`NC(=O)C(F)(F)C(F)(F)F`: the result in test [1], in test [2], in [3], in test [4], in test [5] and in test [6] was inactive. In addition, the outcome in test [7], in test [8], in test [9], in [10], in test [11] and in test [12] was inactive. Further, the result in test [13], in [14], in test [15], in [16], in test [17] and in test [18] was inactive. Moreover, in test [19], the result was inactive.

With `Cc1ccc2c(c1N)C(=O)c1ccccc1C2=O`, the result in test [1], in test [3], in test [4], in test [5], in test [20] and in test [6] was inactive. Further, the outcome in test [7], in [8], in [9], in test [10], in [11] and in test [12] was inactive. Also, the outcome in test [14], in test [15], in test [16], in [17], in test [18] and in test [19] was inactive. For the same molecule, in test [2], the AC50 was 5.4 µM (active).

For `OCC(F)(F)OC(F)(F)C(F)(F)OC(F)(F)C(F)(F)OC(F)(F)CO`, the outcome in test [1], in [3], in [5], in test [6], in [7] and in test [8] was inactive. The result in test [9], in test [10], in test [11], in test [12], in [13] and in test [14] was inactive. In addition, the result in test [15], in [16], in test [17], in test [18] and in test [19] was inactive. Further, the AC50 in test [2] was 45.5 µM (active) and 30 µM (active); in test [4] it was 44.9 µM (active) and 35.8 µM (active); in [16], 47.2 µM (active).

In the case of `Nc1ccc([N+](=O)[O-])cc1Cl`, the outcome in test [1], in [2], in test [3], in test [4], in [5] and in test [20] was inactive. Besides, the outcome in test [6], in test [7], in [8], in test [9], in [10] and in test [11] was inactive. In addition, the outcome in test [12], in [13], in [14], in [15], in [16] and in test [17] was inactive. In addition, the result in test [18] and in test [19] was inactive.

Take `O=P(Oc1ccccc1)(Oc1ccccc1)Oc1ccccc1`: the outcome in test [1], in test [5], in test [20], in test [7], in test [8] and in [9] was inactive. The outcome in test [10], in test [11], in test [12], in test [13], in test [15] and in test [17] was inactive. In addition, the result in [18] and in test [19] was inactive. Also, the AC50 in test [3] was 26.8 µM (active); in test [4], 26.3 µM (active); in test [6], 10.6 µM (active); in [14] it was 29.5 µM (active); in [16] it was 26 µM (active).

For the molecule `O=P(OCC(Br)CBr)(OCC(Br)CBr)OCC(Br)CBr` (stereo not given), the outcome in [1], in test [2], in test [4], in test [5], in test [20] and in test [6] was inactive. Also, the result in [7], in test [8], in [9], in [10], in test [11] and in test [12] was inactive. Also, the outcome in test [13], in test [15], in [17], in [18] and in test [19] was inactive. The values for the AC50 in test [3] and in test [16] were 3.69 µM (active) and 3.51 µM (active), respectively.

Take `O=[N+]([O-])c1ccccc1`: the result in test [2], in [3], in [4], in test [5], in test [20] and in test [6] was inactive. The result in test [7], in test [8], in test [9], in test [10], in [11] and in [12] was inactive. In addition, the outcome in test [13], in test [14], in test [15], in test [16], in [17] and in test [18] was inactive. For the same molecule, the result in test [19] was inactive.
